Assay outcomes from PubChem BioAssay.
PP5 primary: PP5 phosphatase inhibitors, primary screen, biochemical, fluorescence; Serine/threonine-protein phosphatase 5 (Homo sapiens), P53041; purified PP5c, OMFP substrate fluorescence; inhibition, % at 6.7 µM; actives 0.18% (n = 320,000); AID 1987, 2009;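 active means inhibition above the campaign's mean inhibition across all tested compounds plus 3 SD, cut at about 9.5% in these data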;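 further: 0% = DMSO only and 100% = 100 µM cantharidin control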
FID counter: compounds displacing fluorescent DNA intercalator, primary screen, artefact control for HCV NS3 helicase inhibitor project, biochemical, FID fluorescence | DNA fluorescent intercalator displacement | inhibition, % at 7.9 µM | actives 0.17% (n = 290,000); in the data active means inhibition above about 37%;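 further: 0% = vehicle and 100% = reference compound; higher means more ethidium bromide displaced from hairpin DNA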
TMEM16A inh: TMEM16A chloride channel inhibitors, primary screen, cell-based, HTS; actives 1.2% (n = 310,000); HEK293 TMEM16A/YFP iodide influx fluorescence, ionomycin; normalized B-score (activity score, 25-100; higher = stronger inhibition) at 10 µM; Anoctamin-1 (Mus musculus), Q8BHY3; AID 588511, 2011;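 active means ratio plate-corrected score three or more library SD toward inhibition, starting fluorescence score within five deviations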;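 further: score derived from kinetic fluorescence span divided by baseline fluorescence per well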
PREPL inh: PREPL enzyme inhibitors, primary screen, biochemical, fluorescence polarization. recombinant PREPL, fluorescence polarization activity-based probe. inhibition, % at 5.96 µM. actives 0.68% (n = 320,000). AID 2751, 2010; in the data active means inhibition above about 43%;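 further: 0% = enzyme with DMSO and 100% = wells lacking enzyme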
PP1 counter: PP1-alpha phosphatase inhibitors, primary screen, counter-screen for PP5 inhibitor project, biochemical, fluorescence, OMFP substrate, single point; AID 2235, 2010; Serine/threonine-protein phosphatase PP1-alpha catalytic subunit (Homo sapiens), P62136; inhibition, % at 6.7 µM; purified PP1alpha; actives 0.9% (n = 320,000);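 active means inhibition above the mean inhibition of all tested compounds plus 3 SD, computed separately for each screening campaign, cut at about 15% in these data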
Target sequence (P62136 whole entry, looked up): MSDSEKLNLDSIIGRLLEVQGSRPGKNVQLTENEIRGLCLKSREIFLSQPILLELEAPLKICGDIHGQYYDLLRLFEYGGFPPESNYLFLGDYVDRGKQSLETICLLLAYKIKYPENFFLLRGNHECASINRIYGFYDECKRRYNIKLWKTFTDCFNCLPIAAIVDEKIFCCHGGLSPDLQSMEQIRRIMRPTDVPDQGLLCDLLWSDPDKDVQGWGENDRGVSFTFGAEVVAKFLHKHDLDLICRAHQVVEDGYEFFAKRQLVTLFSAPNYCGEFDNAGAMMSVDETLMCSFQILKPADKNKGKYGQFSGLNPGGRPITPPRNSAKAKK
TMEM16A act: TMEM16A chloride channel activators or potentiators, primary screen, cell-based, HTS | actives 0.3% (n = 340,000) | HEK293 TMEM16A/YFP-H148Q/I152L, iodide quench fluorescence; active compounds read low | B-score at 10 µM | Anoctamin-1 (Mus musculus), Q8BHY3;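 active means fluorescence-ratio B-score plate-corrected deviation score at least 3 library SD below zero, with starting fluorescence score within 5 deviations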;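 further: channel opened by trigger with iodide after compound preincubation; score built on the fluorescence ratio of max minus min over baseline; more negative score means more quench and so TMEM16A activation or potentiation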
Starred values were filed as active, the others as inactive. Only some compounds are listed: those with a hit (about 2.7% of all), similar ones and a draw of the others.

For CN(C)c1ccc(/C=C/c2ccc3ccccc3n2)cc1 the results were PP5 primary 1, FID counter -7, TMEM16A inh inactive, PREPL inh 60*, PP1 counter -4 and TMEM16A act inactive.
For O=c1cc(-c2c(F)c(F)c(F)c(F)c2F)oc2c(F)c(F)c(F)c(F)c12 the results were PP5 primary 4, FID counter 4, TMEM16A inh 25*, PREPL inh 6 and PP1 counter 7.
CCOc1ccc(CCNC(=O)CSc2nn(-c3ccc(C)c(Cl)c3)c(=S)s2)cc1OCC was read as PP5 primary 5, FID counter -8, TMEM16A inh inactive, PREPL inh 4, PP1 counter -1 and TMEM16A act -6*.
For COc1cc2c(cc1OC)C(c1ccccc1C)CC(=O)N2 (stereo unspecified) the results were PP5 primary 1, FID counter -11, TMEM16A inh inactive, PREPL inh 5, PP1 counter 4 and TMEM16A act inactive.
Screening CC(C)(Cc1ccccc1)/[N+]([O-])=C\c1ccccc1 returned PP5 primary 2, TMEM16A inh inactive, PREPL inh 8, PP1 counter 1 and TMEM16A act inactive.
`CCOc1ccc(CN(C)C(=O)c2cc(S(=O)(=O)N3CCCC3)ccc2C)cc1` gave PP5 primary 2, PREPL inh 13, PP1 counter -6 and TMEM16A act inactive.
For CCN(CC)CCCNC(=O)Cn1nc([N+](=O)[O-])c(Cl)c1C the results were PP5 primary 0, FID counter 11, TMEM16A inh inactive, PREPL inh 2, PP1 counter -1 and TMEM16A act inactive.
Screening O=C(CN1CCCCC1)NCC(=O)Nc1ccc(F)c(F)c1F returned PP5 primary -1, PREPL inh 11, PP1 counter -5 and TMEM16A act inactive.
`O=C(Cc1cccc2ccccc12)NC(NC(=S)Nc1ccccc1Cl)C(Cl)(Cl)Cl` (stereo unspecified) gave PP5 primary 1, FID counter -4, TMEM16A inh inactive, PREPL inh -5, PP1 counter 16* and TMEM16A act inactive.
For COc1ccc(N2CCN(C(=O)c3cn(C)c(=O)c4c3c3ccccc3n4C)CC2)cc1 the results were PP5 primary 0, FID counter -31, TMEM16A inh inactive, PREPL inh 41, PP1 counter 1 and TMEM16A act inactive.
Screening CCOc1ccc(/C=N/NC(=O)Cc2cccs2)cc1 returned PP5 primary 0, FID counter -9, TMEM16A inh inactive, PREPL inh 4, PP1 counter 0 and TMEM16A act inactive.
COc1ccc(C(=O)c2cc([N+](=O)[O-])ccc2N2CCN(C)CC2)cc1 was read as PP5 primary -2, FID counter 40*, TMEM16A inh inactive, PREPL inh -1, PP1 counter -5 and TMEM16A act inactive.
Cc1ccc(S(=O)(=O)NCCS(=O)(=O)N2CCN(c3ccccc3)CC2)cc1 was read as PP5 primary 1, FID counter -35, TMEM16A inh inactive, PREPL inh -49, PP1 counter 1 and TMEM16A act inactive.
For CS(=O)(=O)c1nsc2nc(=O)c(/C=C3\C=Nc4ccccc43)c(N)n12 the results were PP5 primary 0, FID counter -26, TMEM16A inh inactive, PREPL inh -1, PP1 counter 2 and TMEM16A act inactive.
Screening Fc1ccccc1C1c2cccn2CCN1C(=S)Nc1ccc(Br)cc1 (stereo unspecified) returned PP5 primary 3, FID counter 1, TMEM16A inh inactive, PREPL inh -17, PP1 counter 2 and TMEM16A act -4.6*.
For NC1(N)OC(CN2C(=O)c3ccccc3C2=O)CS1 (stereo unspecified) the results were PP5 primary 2, FID counter -5, TMEM16A inh 100*, PREPL inh -5, PP1 counter -1 and TMEM16A act inactive.
C(=C\c1ccc2ccccc2n1)/c1ccccc1 was read as PP5 primary 3, FID counter -6, TMEM16A inh inactive, PREPL inh -11, PP1 counter 2 and TMEM16A act inactive.
`COc1ccc(OC)c(C(=O)c2coc3ccc(O)c(CN(C)C)c23)c1` gave PP5 primary 3, FID counter 8, TMEM16A inh inactive, PREPL inh -8, PP1 counter -1 and TMEM16A act inactive.
Screening CC(C)CC(=O)O/N=C1\C(=O)N(Cc2ccc(Cl)cc2)c2ccc([N+](=O)[O-])cc21 returned PP5 primary 3, FID counter 10, TMEM16A inh inactive, PREPL inh 9 and PP1 counter 17*.
`CC(C)Cn1c(SC(C)C(=O)NCC2CCCO2)nc2ccc(Cl)cc2c1=O` (stereo unspecified) gave PP5 primary 0, PREPL inh 8, PP1 counter -2 and TMEM16A act -25*.
For CN(C)c1ccc(-c2noc(C3CCN(C(=O)Nc4ccc(Cl)cc4)CC3)n2)cc1 the results were PP5 primary -1, FID counter -1, TMEM16A inh inactive, PREPL inh -1, PP1 counter 2 and TMEM16A act -4.6*.
`CSc1ccc(/C=C/C(=O)NC(=O)c2ccccc2O)cc1` gave PP5 primary -2, FID counter -7, TMEM16A inh 25*, PREPL inh 14, PP1 counter -2 and TMEM16A act inactive.
Screening Cc1noc(C)c1CSc1ccccc1C(=O)N(C)CC(=O)Nc1cccc(F)c1 returned PP5 primary 1, TMEM16A inh inactive, PREPL inh 0, PP1 counter -6 and TMEM16A act inactive.
O=S1(=O)NC(=NCCc2ccccn2)c2ccccc21 was read as PP5 primary 0, FID counter 1, TMEM16A inh inactive, PREPL inh -5, PP1 counter -2 and TMEM16A act inactive.
`CN(CC(=O)Nc1ccc(F)cc1)C(=O)Cn1cnc2ccc(Cl)cc2c1=O` gave PP5 primary 0, PREPL inh 4, PP1 counter -1 and TMEM16A act inactive.
For COc1ccc(C(=O)C2CCCN(C(=O)c3ccoc3C)C2)cc1F (stereo unspecified) the results were PP5 primary 4, FID counter -24, TMEM16A inh inactive, PREPL inh 0, PP1 counter -3 and TMEM16A act inactive.
Screening Cc1ccc(N=C/C(C(=O)C(F)(F)F)=C(\O)c2cccs2)cc1 returned PP5 primary 0, FID counter -7, TMEM16A inh inactive, PREPL inh -6, PP1 counter 3 and TMEM16A act inactive.
